# Measured values: PubChem BioAssay (Tox21)
# “And” between values parts separate entries of the source, which are not always exact repeats. Equal values may be shown once. The source holds several records for some structures; these can differ, active in one and inactive in another. The source made the active and inactive calls. Entries that show only a call come without a potency. Unless noted, the call rests on the fitted dose curve; in most records, active means well fitted curve in the direction sought with a large enough effect in the repeat runs; inconclusive means weak or mixed curves; inactive means no such curve, though single readings can be large; an effect the other way counts as inactive or inconclusive.
# Experiments:
# [1] = qHTS assay to identify small molecule antagonists of the glucocorticoid receptor (GR) signaling pathway - cell viability counter screen (AID 720693); details: GR-bla HeLa viability, CellTiter-Glo luminescence, 18 h, with 5 nM dexamethasone present; series mostly up to 58.5 µM; further: nearly all actives have a fitted effect of over 55% in size
# [2] = qHTS assay for identifying genotoxic compounds that show differential cytotoxicity against isogenic chicken DT40 cell lines with known DNA damage response pathways - wild type cell line (AID 743012); details: DT40 wild type chicken cells viability, CellTiter-Glo, 40 h; series mostly up to 68.4 µM; further: nearly all actives have a fitted effect of over 60% in size; further: potency means the concentration at half of the fitted maximal effect
# Summary of the method: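 Viability by ATP luminescence (CellTiter-Glo, 30 min RT) after 40 h compound treatment at 37 C/5% CO2, using 300 parental DNA repair-proficient DT40 cells per well.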
# [3] = qHTS assay for identifying genotoxic compounds that show differential cytotoxicity against isogenic chicken DT40 cell lines with known DNA damage response pathways - Rev3 mutant cell line (AID 743014); details: chicken DT40 Rev3-/- viability, CellTiter-Glo, 40 h; series mostly up to 68.4 µM; further: nearly all actives have a fitted effect of over 55% in size; further: potency means the concentration at half of the fitted maximal effect
# [4] = qHTS assay for identifying genotoxic compounds that show differential cytotoxicity against isogenic chicken DT40 cell lines with known DNA damage response pathways - Rad54/Ku70 mutant cell line (AID 743015); details: DT40 Rad54/Ku70 mutant viability, CellTiter-Glo, 40 h; series mostly up to 66.8 µM; further: nearly all actives have a fitted effect of over 60% in size; further: potency means the concentration at half of the fitted maximal effect
# [5] = qHTS assay to identify small molecule antagonists of the androgen receptor (AR) signaling pathway using the MDA cell line - cell viability counter screen (AID 743041; further: nearly all actives have a fitted effect of over 45% in size); details: MDA-kb2 viability, CellTiter-Fluor, 16 h, cells co-treated with R1881 androgen agonist; series mostly up to 70.3 µM
# Summary of the method: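 Cytotoxicity counter screen: MDA-kb2 AR-luc cells, compound + R1881, 16 h, 37C, 0% CO2; CellTiter-Fluor added at 15.5 h, fluorescence read after 30 min.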
# [6] = qHTS assay to identify small molecule antagonists of the thyroid receptor (TR) signaling pathway - cell viability counter screen (AID 743064); details: GH3.TRE-Luc viability, CellTiter-Fluor, 24 h; series mostly up to 70.3 µM; further: nearly all actives have a fitted effect of over 50% in size
# Summary of the method: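 GH3.TRE-Luc rat pituitary cells dosed after 4 hr plating, co-stimulated with T3 at 1 nM final, incubated 23.5 h at 37 C. Viability measured in the same wells by CellTiter-Fluor fluorescence after 30 min further at 37 C.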
# [7] = qHTS assay to identify small molecule antagonists of the thyroid receptor (TR) signaling pathway (AID 743065); details: GH3.TRE-Luc, T3-stimulated luciferase inhibition, 23.5 h; series mostly up to 70.3 µM; further: nearly all actives have a fitted effect of over 55% in size; further: potency means the concentration at half of the fitted maximal effect
# Summary of the method: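 GH3.TRE-Luc rat pituitary cells (two TREs driving luciferase) were dosed with compound, then stimulated with 1 nM T3 (final) for 23.5 h at 37 C. ONE-Glo luminescence was the read-out, with CellTiter-Fluor fluorescence as the cytotoxicity counter-screen.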
# [8] = tested on: thyroid hormone receptor (rat, GH3 cells); assay: qHTS assay to identify small molecule agonists of the thyroid receptor (TR) signaling pathway (AID 743066; calls by dose curve); details: GH3.TRE-Luc cells, TR agonist luciferase, 24 h; series mostly up to 83.9 µM
# [9] = biological target: Estrogen receptor (Homo sapiens) (UniProt P03372); assay: qHTS assay to identify small molecule antagonists of the estrogen receptor alpha (ER-alpha) signaling pathway (AID 743069; active means well fitted curve in the direction sought with a large enough effect in the signal ratio in the repeat runs, not every such curve was filed as active; inconclusive means weak or mixed curves, or effect the other way; inactive means no such curve, though single readings can be large or run the other way; the % refers to the signal ratio); details: HEK293 ER-alpha-UAS-bla, beta-lactamase ratio, antagonist mode; series mostly up to 69.4 µM
# Chain of Estrogen receptor (Homo sapiens) (P03372 whole entry, looked up): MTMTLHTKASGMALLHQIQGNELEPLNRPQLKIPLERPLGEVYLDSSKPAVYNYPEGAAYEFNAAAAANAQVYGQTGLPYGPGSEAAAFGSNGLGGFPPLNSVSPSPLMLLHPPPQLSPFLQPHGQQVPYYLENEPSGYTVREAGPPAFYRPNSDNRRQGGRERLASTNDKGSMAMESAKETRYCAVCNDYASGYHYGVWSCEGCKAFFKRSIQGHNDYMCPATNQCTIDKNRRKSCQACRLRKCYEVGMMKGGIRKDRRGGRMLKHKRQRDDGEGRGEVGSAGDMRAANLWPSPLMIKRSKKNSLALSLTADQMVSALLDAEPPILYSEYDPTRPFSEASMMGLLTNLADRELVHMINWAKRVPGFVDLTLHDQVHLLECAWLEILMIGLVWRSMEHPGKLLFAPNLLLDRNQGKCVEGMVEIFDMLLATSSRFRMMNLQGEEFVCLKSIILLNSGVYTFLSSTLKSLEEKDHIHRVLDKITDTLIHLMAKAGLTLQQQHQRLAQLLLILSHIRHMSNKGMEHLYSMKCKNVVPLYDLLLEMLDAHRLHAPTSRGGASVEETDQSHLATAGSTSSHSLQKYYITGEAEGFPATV
# Summary of the method: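 Beta-lactamase FRET fluorescence is read after 2 hr at room temperature with LiveBLAzer B/G substrate. Before that, ER-alpha-bla HEK293 cells sit 4 hr after plating, then receive compound plus 17beta-estradiol and incubate 18 hr at 37C.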
# [10] = qHTS assay to identify small molecule antagonists of the estrogen receptor alpha (ER-alpha) signaling pathway - cell viability counter screen (AID 743074; calls by dose curve;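 further: HEK293 cells carrying ER-alpha-UAS-bla reporter stimulated with 17beta-estradiol; nearly all actives have a fitted effect of over 45% in size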); details: ERalpha-bla HEK293 viability, CellTiter-Glo luminescence, 18 h; series mostly up to 69.4 µM
# [11] = biological target: Estrogen receptor (Homo sapiens) (UniProt P03372); assay: qHTS assay to identify small molecule agonists of the estrogen receptor alpha (ER-alpha) signaling pathway (AID 743075; calls by dose curve;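 further: HEK293 GripTite cells with ER-alpha and UAS-driven beta-lactamase reporter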; further: potency means the concentration at half of the fitted maximal effect); details: HEK293 ER-alpha-UAS-bla, beta-lactamase FRET ratio, 18 h; series mostly up to 70.1 µM
# [12] = biological target: Estrogen receptor (Homo sapiens) (UniProt P03372); assay: qHTS assay to identify small molecule agonists of the estrogen receptor alpha (ER-alpha) signaling pathway using the BG1 cell line (AID 743079); details: BG1Luc4E2 cells, ERE-luciferase agonist, 22 h; series mostly up to 70.3 µM; further: nearly all actives have a fitted effect of over 20% in size; further: potency means the concentration at half of the fitted maximal effect
# [13] = qHTS assay to identify small molecule antagonists of the estrogen receptor alpha (ER-alpha) signaling pathway using the BG1 cell line (AID 743080; calls by dose curve;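 further: BG1 cells stimulated with 17beta-estradiol alongside compound; nearly all actives have a fitted effect of over 25% in size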; further: potency means the concentration at half of the fitted maximal effect); details: BG1Luc4E2 ERE-luciferase antagonist mode, luminescence; series mostly up to 70.3 µM
# Summary of the method: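 Endogenous full-length ER-alpha in BG1-Luc-4E2 cells drives a stably integrated 4×ERE luciferase gene; compounds were tested against 17beta-estradiol over 21.5 h, with luminescence and multiplexed viability fluorescence recorded.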
# [14] = qHTS assay to identify small molecule antagonists of the estrogen receptor alpha (ER-alpha) signaling pathway using the BG1 cell line - cell viability counter screen (AID 743081); details: BG1Luc4E2 viability, CellTiter-Fluor, 22 h; series mostly up to 70.3 µM;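 further: compound given together with 17beta-estradiol as the ER stimulus; nearly all actives have a fitted effect of over 45% in size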
# [15] = biological target: Aromatase (Homo sapiens) (UniProt P11511); assay: qHTS assay to identify aromatase inhibitors (AID 743083); details: MCF-7 aro ERE, testosterone-driven ERE luciferase, 24 h; series mostly up to 70.3 µM; further: nearly all actives have a fitted effect of over 55% in size; further: potency means the concentration at half of the fitted maximal effect
# Chain of Aromatase (Homo sapiens) (P11511 whole entry, looked up): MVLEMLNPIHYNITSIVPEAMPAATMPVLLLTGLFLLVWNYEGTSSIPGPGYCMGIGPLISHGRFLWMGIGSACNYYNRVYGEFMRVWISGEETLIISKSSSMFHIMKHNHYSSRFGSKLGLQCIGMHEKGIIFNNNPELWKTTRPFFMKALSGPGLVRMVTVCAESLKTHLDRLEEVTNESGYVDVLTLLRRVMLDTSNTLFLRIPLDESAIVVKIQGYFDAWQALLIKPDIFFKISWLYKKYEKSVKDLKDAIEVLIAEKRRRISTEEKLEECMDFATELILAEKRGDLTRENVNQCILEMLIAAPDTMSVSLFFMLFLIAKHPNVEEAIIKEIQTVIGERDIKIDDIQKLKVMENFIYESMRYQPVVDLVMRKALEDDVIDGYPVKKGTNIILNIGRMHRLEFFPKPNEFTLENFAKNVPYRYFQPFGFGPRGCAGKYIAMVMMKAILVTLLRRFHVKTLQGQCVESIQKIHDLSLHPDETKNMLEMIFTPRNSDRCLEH
# [16] = qHTS assay to identify small molecule antagonists of the androgen receptor (AR) signaling pathway - cell viability counter screen (AID 743033; further: nearly all actives have a fitted effect of over 45% in size); details: AR-bla HEK293 viability, CellTiter-Glo luminescence, 16 h; series mostly up to 58.5 µM
# [17] = biological target: Androgen receptor (Homo sapiens) (UniProt P10275); assay: qHTS assay to identify small molecule antagonists of the androgen receptor (AR) signaling pathway (AID 743035; active means well fitted inhibition curve with a large enough effect in the signal ratio in the repeat runs, not every such curve was filed as active; inconclusive means weak or mixed curves, or effect the other way; inactive means no such curve, though single readings can be large or run the other way; the % refers to the signal ratio); details: HEK293 AR-UAS-bla, R1881-stimulated, beta-lactamase FRET, 16 h; series mostly up to 58.5 µM
# Chain of Androgen receptor (Homo sapiens) (P10275 whole entry, looked up): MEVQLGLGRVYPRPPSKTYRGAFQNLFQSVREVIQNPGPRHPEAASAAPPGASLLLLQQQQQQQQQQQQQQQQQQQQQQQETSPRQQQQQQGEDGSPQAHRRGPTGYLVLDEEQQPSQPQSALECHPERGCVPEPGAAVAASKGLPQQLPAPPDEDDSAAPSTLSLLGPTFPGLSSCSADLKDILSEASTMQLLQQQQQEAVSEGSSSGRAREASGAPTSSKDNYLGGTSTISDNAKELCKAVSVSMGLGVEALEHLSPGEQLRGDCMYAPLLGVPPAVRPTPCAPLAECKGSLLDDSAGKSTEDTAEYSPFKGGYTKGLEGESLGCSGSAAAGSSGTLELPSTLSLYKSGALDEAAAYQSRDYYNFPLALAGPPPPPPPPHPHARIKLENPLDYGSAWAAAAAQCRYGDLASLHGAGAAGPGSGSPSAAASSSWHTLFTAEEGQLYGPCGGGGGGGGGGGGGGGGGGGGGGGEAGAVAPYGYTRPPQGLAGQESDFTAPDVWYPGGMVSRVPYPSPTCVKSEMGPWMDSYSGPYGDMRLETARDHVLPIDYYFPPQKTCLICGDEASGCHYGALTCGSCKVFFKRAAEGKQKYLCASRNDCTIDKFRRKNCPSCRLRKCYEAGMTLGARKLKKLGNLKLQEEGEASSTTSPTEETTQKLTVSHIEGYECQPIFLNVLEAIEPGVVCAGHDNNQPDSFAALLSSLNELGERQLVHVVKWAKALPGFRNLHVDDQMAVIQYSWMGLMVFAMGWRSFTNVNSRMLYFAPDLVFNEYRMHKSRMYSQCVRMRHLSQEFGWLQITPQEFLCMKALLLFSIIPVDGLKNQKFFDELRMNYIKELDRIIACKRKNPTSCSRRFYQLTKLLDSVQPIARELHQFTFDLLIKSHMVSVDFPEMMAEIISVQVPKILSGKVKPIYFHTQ
# Summary of the method: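 Antagonist mode: AR-bla HEK293 cells co-treated with test compounds and agonist R1881 for 16 h at 37C, 5% CO2. Beta-lactamase activity read as FRET fluorescence after 2 h room-temperature substrate loading.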
# [18] = biological target: Androgen receptor (Homo sapiens) (UniProt P10275); assay: qHTS assay to identify small molecule agonists of the androgen receptor (AR) signaling pathway (AID 743036; active means well fitted activation curve with a large enough effect in the signal ratio in the repeat runs, with a control signal flat, not every such curve was filed as active; inconclusive means weak or mixed curves, or effect the other way; inactive means no such curve, though single readings can be large or run the other way; the % refers to the signal ratio); details: HEK293 AR-UAS-bla GripTite, beta-lactamase FRET ratio, 16 h; series mostly up to 62.4 µM
# Summary of the method: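 AR-UAS-bla HEK293 cells, plated 4 h before dosing, were treated with compound for 16 h at 37C. beta-Lactamase reporter read after 2 h with LiveBLAzer B/G FRET substrate at room temperature.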
# [19] = biological target: Androgen receptor (Homo sapiens) (UniProt P10275); assay: qHTS assay to identify small molecule agonists of the androgen receptor (AR) signaling pathway using the MDA cell line (AID 743040; further: nearly all actives have a fitted effect of over 20% in size); details: MDA-kb2 AR-luc cells, MMTV luciferase, 16 h, stronger effect = higher value; series mostly up to 70.3 µM
# Summary of the method: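 Luciferase read-out, ONE-Glo, 30 min RT. Cells: MDA-kb2 AR-luc, MMTV promoter with AR and GR response elements. Compound exposure 16 h, 37C, 0% CO2, after 5 h pre-incubation. qHTS agonist mode.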
# [20] = biological target: Androgen receptor (Homo sapiens) (UniProt P10275); assay: qHTS assay to identify small molecule antagonists of the androgen receptor (AR) signaling pathway using the MDA cell line (AID 743042; further: nearly all actives have a fitted effect of over 55% in size); details: MDA-kb2 AR-luc, MMTV luciferase, R1881 antagonist, 16 h; series mostly up to 70.3 µM
# Summary of the method: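 MDA-kb2 breast carcinoma cells carrying MMTV-luciferase (AR/GR responsive) were co-treated with compounds and the agonist R1881 for 16 h at 37C. Inhibition read as ONE-Glo luminescence; CellTiter-Fluor fluorescence measured in parallel for cytotoxicity.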
Structure (SMILES),Potency [1],Potency [2],Potency [3],Potency [4],Potency [5],Potency [6],Potency [7],outcome [8],Potency [9],Potency [10],Potency [11],Potency [12],Potency [13],Potency [14],Potency [15],Potency [16],outcome [17],outcome [18],outcome [19],outcome [20]
CCC(C)C=O (stereo unspecified),inactive,inactive,inactive,inactive,inactive,inactive,inactive,inactive,inactive,inactive,inactive,inactive,inactive,inactive,inactive,,,,,
CN(CCOc1ccc(CC2SC(=O)NC2=O)cc1)c1ccccn1 (stereo unspecified),inactive,inactive and 60.8 µM (active),inactive and 60.8 µM (active),27.1 µM (active),inactive,inactive,54.2 µM (active),inactive,inactive,inactive,inactive,inactive,inactive,inactive,,,,,,
CC1Cc2ccccc2N1NC(=O)c1ccc(Cl)c(S(N)(=O)=O)c1 (stereo unspecified),inactive,inactive,inactive,inactive,inactive,inactive,inactive,inactive,inactive,inactive,inactive,inactive,inactive,inactive,inactive,,,,,
NCc1cccc(CN)c1,inactive,inactive,inactive,inactive,inactive,,inactive,inactive,inactive,inactive,inactive,inactive,inactive,inactive,inactive,,,,,
c1ccc2ccccc2c1,inactive,,inactive,inactive,inactive,inactive,inactive,inactive,inactive,inactive,inactive,inactive,inactive,inactive,inactive,inactive,,,,
CC1=C(/C=C/C(C)=C/C=C/C(C)=C/CO)C(C)(C)CCC1,inactive,28.8 µM (active),55.1 µM (active) and 36.2 µM (active),43.8 µM (active) and 25.7 µM (active),inactive,inactive,,inactive,inactive,inactive,8.49 µM [inconclusive] (active) and inactive,944 nM (active) and inactive,15 µM (active) and 7.79 µM (active) and inactive,inactive,inactive and 28.8 µM (active),,,,,
Cc1cc(Cc2ccc(N)c(C)c2)ccc1N,inactive,61.1 µM (active),68.6 µM (active) and 54.5 µM (active),61.1 µM (active) and 68.6 µM (active),inactive,inactive,inactive,inactive,,inactive,,,,inactive,,,,,,
COC(=O)c1ccccc1O,inactive,,inactive,inactive,inactive,inactive,inactive,inactive,inactive,inactive,inactive,23.7 µM (active) and inactive,inactive,inactive,inactive,inactive,,,,
Nc1cc(-c2ccncc2)c[nH]c1=O,inactive,inactive,inactive,inactive,inactive,inactive,inactive,inactive,inactive,inactive,inactive,inactive,inactive,inactive,inactive,,inactive,inactive,inactive,inactive
NCCNCCNCCNCCN,inactive,inactive,,inactive,inactive,inactive,inactive,inactive,,inactive,,,,inactive,inactive,,inactive,inactive,inactive,inactive
Cc1ccc(C)c(C)c1,inactive,inactive,inactive,inactive,inactive,inactive,inactive,inactive,inactive,inactive,inactive,inactive,inactive,inactive,inactive,,inactive,inactive,inactive,inactive
COCC(=O)O,inactive,,inactive,inactive,inactive,inactive,inactive,inactive,inactive,inactive,inactive,inactive,inactive,inactive,inactive,inactive,,,,
C=C1CC[C@H](O)CC1=C/C=C1\CCC[C@]2(C)[C@@H]([C@H](C)/C=C/[C@H](C)C(C)C)CC[C@@H]12,,10.6 µM (active) and 13.6 µM (active) and 30.6 µM (active),,,,,,,,,,,,,,,,,,
O=C1CCCCC1,,,,,,,,,,,,,,,,,inactive,inactive,,inactive
O=[N+]([O-])c1cc(N(CCO)CCO)ccc1NCCO,,,,,,,,,,,,,,,,,inactive,inactive,,
O=c1c(-c2ccc(O)cc2)coc2cc(O)ccc12,,,,,,,,,,,,,,,,,,,,inactive
